Screens deposited in PubChem by National Center for Advancing Translational Sciences (NCATS).
PKM2 inhibitor – PKM2 (human) enzyme inhibition; P14618; actives 0.058% (n = 260,000); purified PKM2, ATP generation, Kinase-Glo luminescence; Potency, µM (highest dose often 57.5 µM), for inactives: at the top dose activity change, negative = inhibition, hits mostly inhibitors; note: potency is the fitted concentration of half-maximal effect; nearly all actives have a fitted effect of over 60% in size
Target sequence (P14618 whole entry, looked up): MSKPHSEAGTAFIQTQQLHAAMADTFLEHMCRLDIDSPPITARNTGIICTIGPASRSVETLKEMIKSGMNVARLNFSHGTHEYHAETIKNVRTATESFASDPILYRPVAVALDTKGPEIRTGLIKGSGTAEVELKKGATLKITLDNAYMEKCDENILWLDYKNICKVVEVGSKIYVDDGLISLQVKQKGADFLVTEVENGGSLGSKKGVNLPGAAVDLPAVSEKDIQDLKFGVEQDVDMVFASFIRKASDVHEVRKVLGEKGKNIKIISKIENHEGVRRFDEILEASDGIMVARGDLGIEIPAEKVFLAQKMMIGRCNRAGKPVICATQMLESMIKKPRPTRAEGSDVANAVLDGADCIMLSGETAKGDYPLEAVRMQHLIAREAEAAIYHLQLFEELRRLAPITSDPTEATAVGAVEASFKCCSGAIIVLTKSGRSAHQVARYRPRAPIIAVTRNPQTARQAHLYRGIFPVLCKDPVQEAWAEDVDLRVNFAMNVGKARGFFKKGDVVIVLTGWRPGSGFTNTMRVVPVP
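Enzyme run at intermediate activity with final 0.1 mM ADP, 0.5 mM PEP (50 mM imidazole pH7.2, 50 mM KCl, 7 mM MgCl2), incubated 1 h at r.t. ATP formed read by Kinase-Glo luminescence, normalized to no-enzyme (full inhibition) and uninhibited wells.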
PKM2 inh CRC – PKM2 (human) inhibition, concentration-response confirmation; shares compounds with PKM2 inhibitor; purified hPK-M2, Kinase-Glo ATP luminescence, 1 h; Potency, µM (doses to about 57.5 µM), for inactives: top-dose activity change, negative = inhibition, hits mostly inhibitors; actives 50% (n = 55)
PKM2 FLuc cs – counter-screen for pyruvate kinase M2 inhibitors: firefly luciferase inhibition | shares compounds with PKM2 inhibitor | Kinase-Glo firefly luciferase, luminescence, 8 min | Potency, µM (doses to about 57.5 µM), without a hit: at the highest dose activity, negative = inhibition, actives largely listed as inhibitors | actives 30% (n = 55)
PKM2 LDH couple – PKM2 (human) inhibition, NADH coupled readout; shares compounds with PKM2 inhibitor; purified hPK-M2, LDH-coupled NADH fluorescence kinetic; Potency, µM (titrated, usually from 57.5 µM), for the others: top-dose activity change, negative = inhibition, usual class: inhibitors; 55 tested, under 10 active; AID 2267
Active calls of the source: *; ? = inconclusive; . = not tested or not shown. The sample as a whole holds a higher share of hits than the screen did. Calls come from the whole dose curve; as a rule, active = well fitted curve in the direction sought with a large enough effect; inconclusive = small, poorly fitted or top-dose-only effect, or another doubt; inactive = no such curve, though single readings can be large; an effect the other way counts as inactive or inconclusive.

SMILES	PKM2 inhibitor	others
COc1ccccc1NS(=O)(=O)c1cc(NC(=O)c2[nH]c(C)c(C(C)=O)c2C)ccc1N1CCOCC1	71%
CCOc1cc(/C=N/Nc2nc(-c3cccs3)c(NC(C)=O)s2)ccc1O	53%
COc1cc(F)ccc1S(=O)(=O)n1c(C)nc2ccccc21	-2%
Cn1c(NCc2c[nH]c3ccccc23)nc2ccccc21	53%
COc1ccc2c(c1)c(C(=O)N/N=C/c1ccc(O)c(O)c1)c(C)n2C	48%
Cc1ccc2[nH]c(O)c(N=NC(=O)CCc3ccccc3)c2c1Br	-6%
CC(=O)c1cc2c(cc1NC(=O)CSc1nc3ccccc3[nH]1)OCO2	32%
Cc1ccc(-c2nc3ccccn3c2Nc2ccccc2)o1	67%
N/C(=N\OC(=O)CCCN1C(=O)c2ccccc2C1=O)c1ccccn1	55%
Cc1ccccc1Nc1c(-c2ccccc2)nc2cccc(C)n12	.	PKM2 inh CRC=4%;PKM2 FLuc cs=-2%;PKM2 LDH couple=?
Cc1ccc(Nc2c(-c3ccc(C)o3)nc3ccccn23)cc1	.	PKM2 inh CRC=10%;PKM2 FLuc cs=0%;PKM2 LDH couple=4.6µM*
COc1ccc(C(=O)Nc2cccc(OC)c2)cc1	?	PKM2 inh CRC=?;PKM2 FLuc cs=?;PKM2 LDH couple=-10%
CS/C(N)=N/S(=O)(=O)c1ccc(NC(C)=O)cc1	43%
Cc1ccn2c(NCc3ccco3)c(-c3ccccc3)nc2c1	.	PKM2 inh CRC=-10%;PKM2 FLuc cs=1%;PKM2 LDH couple=?
CC(C)n1c(SCC(=O)Nc2ccccc2)nc2c1c(=O)n(C)c(=O)n2C	73%
CCOC(=O)/C=C/C(=O)OCC(=O)Nc1ccc([N+](=O)[O-])cc1	47%
COc1ccc(C(=O)OCC(=O)NCc2ccccc2)c(OC)c1OC	38%
CC(=O)N1CC(=O)N=C1SCC(=O)Nc1nc(C)c(-c2ccccc2)s1	97%
CCOC(=O)c1c(NC(=O)CSc2nc3cc(Cl)ccc3c(=O)n2Cc2ccco2)sc(C(=O)N(C)C)c1C	46%
O=C(OCCOc1cccc(Cl)c1)c1ccc2ncsc2c1	63%
Cc1ccc(C)c2[nH]c(=O)c(CN(CCN3CCCC3)C(=O)Nc3cccc(Cl)c3)cc12	62%
CCOC(=O)c1[nH]c2ccccc2c1N=CN(CC)CC	-3%
COc1ccc(-c2nc3ccccc3[nH]2)cc1	13µM*
COc1ccc(CN=C2NN=C(c3ccccc3)CS2)cc1	46%
Cc1cccc(NC(=O)c2cc([N+](=O)[O-])ccc2NCC2CCCO2)n1 (stereo unspecified)	47%
SMILES	PKM2 inhibitor	others
Cc1cccc(/C(N)=N/OC(=O)c2ccc3c(c2)OCO3)c1	11µM*
Cc1ccc(Nc2cc(C)c3c(O)cccc3n2)cc1C	3%
Nc1nc(-c2ccccc2)cn1N	78%
Cc1nc2ccc(C(=O)NCc3ccc4c(c3)OCO4)cc2s1	36%
CS(=O)(=O)N(CC(=O)N/N=C/c1cc2c(cc1Br)OCO2)c1ccccc1Br	42%
CCOC(=O)C(Cc1ccccc1)C(=O)Nc1nccs1 (stereo unspecified)	45%
COC(=O)c1ccc(C(NC(=O)OCc2ccccc2)/C(I)=C/[C@@H](C)C(=O)NCc2ccc(C)o2)cc1 (stereo partly specified)	60%
Cn1c(=O)c(C(=O)COC(=O)c2cc(-c3ccco3)nc3ccccc23)c(N)n(CC2CC2)c1=O	48%
COc1ccc(C(=O)Nc2ncc3c(n2)CC(c2ccco2)CC3=O)cc1 (stereo unspecified)	38%
COc1ccc(S(=O)(=O)/N=C2/C=CC(=O)C(C)=C2C)cc1	39%
Cn1c(N=Nc2ccccc2)nc2ccccc21	5.6µM*	PKM2 inh CRC=13µM*;PKM2 FLuc cs=5.2µM*;PKM2 LDH couple=30%
C[C@H](NC(N)=O)C(=O)N1CCN(S(=O)(=O)c2ccc3ccccc3c2)CC1	38%
c1ccc2c(SCc3cn4ccccc4n3)nncc2c1	81%
Cc1ccc(C)c(NS(=O)(=O)c2c(C)nc3sccn3c2=O)c1	53%
N#CC(c1ccc(O)cc1)c1ncc(C(F)(F)F)cc1Cl (stereo unspecified)	33%
COc1cccc(CNC(=O)C2CCN(S(=O)(=O)c3ccc(Br)s3)CC2)c1	38%
O=C1C(c2cc(=O)c3ccccc3[nH]2)=C(O)c2ccccc21	11µM*	PKM2 inh CRC=16µM*;PKM2 FLuc cs=-13%;PKM2 LDH couple=?
